Measurements published in PubChem BioAssay (NCI).
About 83,000 compounds went through this panel and 20% of them were active in at least one assay; those are over-represented in the sample as a whole.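 Growth was measured after 48 h exposure to one concentration of compound in 96-well plates. Values under 10 count as active.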 Values without a mark were called inactive. Activity calls are given as the source filed them. Where a SMILES comes first, the peptide text is derived from it. Bridges are numbered along the chain shown (N, C = ends). [ ]: non-standard residue; d: D form. The star is where a group is joined. ξ: configuration not given here. ξNMePhe(4-NMe2) = CNC(Cc1ccc(N(C)C)cc1)C(=O)O; Picolinoyl(3-OH) = O=C(c1ncccc1O)*; ξPip(4-oxo) = O=C1CCNC(C(=O)O)C1; Phg = N[CH](C(=O)O)c1ccccc1; Abu = CC[CH](N)C(=O)O

Test system: SF-295 CNS
Assay: NCI-60 one-dose screen, 48 h (100 = growth as untreated, 0 = no growth, -100 = all killed)
Conditions: 10 µM

Row | SMILES | growth [%]
1 | Cc1cccc(C(=O)N(C(C)C)C(C)C)c1 | 90.4
2 | CC1(C)/C(=C\CO)C2CCC1C2 (stereo not given) | 120
3 | CN(C)c1ccc(S(=O)(=O)O)cc1 | 107
4 | O=[N+]([O-])c1ccc(/C=C/C=C/c2ccccc2)c(Cl)c1 | 98.7
5 | N#CSc1cc(S(N)(=O)=O)ccc1N | 120
6 | CCC1NC(=O)C(NC(=O)c2ncccc2O)C(C)OC(=O)C(c2ccccc2)NC(=O)C2CC(=O)CCN2C(=O)C(Cc2ccc(N(C)C)cc2)N(C)C(=O)C2CCCN2C1=O (stereo not given) (tested in a mixture with another compound) ({Picolinoyl(3-OH)}-T[Abu]P[ξNMePhe(4-NMe2)][ξPip(4-oxo)][Phg]; ester 1-C; configuration not given here) | 20.7
7 | C=CCNc1ccccc1 | 138
8 | CCOC(=O)C(CCC(C)C)C(=O)OCC | 102
9 | COc1cccc(Sc2ccc([N+](=O)[O-])c3no[n+]([O-])c23)c1 | 95.9
10 | CC1CC(O)CC(C)(C)C1 (stereo not given) | 98.7
11 | Oc1ccccc1O | 136
12 | Clc1ccc(-c2n[nH]c3c2Cc2ccccc2-3)cc1Cl | 99.5
13 | CC1OC(Oc2c(-c3ccc(O)c(O)c3)oc3cc(O)cc(O)c3c2=O)C(O)C(O)C1O (stereo not given) | 105
14 | O=c1[nH]nc(SC2CCCCC2)c(=O)[nH]1 | 118
15 | CC(C)C1CCCCC1O (stereo not given) | 111
16 | CCC(C#N)(CC)c1ccccc1 | 113
17 | CC(=O)c1ccc(C(C)(C)C)cc1 | 97.6
18 | CC(C)OC(=O)c1cc(NC(=S)OC(C)C)ccc1Cl | 83.5
19 | Cc1cc2ccccc2c(O)c1C#N | 116
20 | OCCN1CCOCC1 | 110
21 | CC(=O)Oc1ccc(Br)cc1C(=O)O | 109
22 | C#CCSc1nnnn1-c1ccc(Br)c(C)c1 | 103
23 | c1ccc2c(c1)Sc1ccccc1S2 | 101

Test system: SF-539 CNS
Assay: as above
Conditions: 10 µM

Row | SMILES | growth
24 | N#CC1(Nc2ccc3c4c(cccc24)CC3)CCCCC1 | 108%
25 | CCCC1(c2ccccc2)NC(=O)NC1=O (stereo not given) | 100%
26 | O=C(NN=C1CCCCC1)C(=O)NN=C1CCCCC1 | 101%
27 | CC1CCCC(CC(N)=O)CC1 (stereo not given) | 98.4%
28 | CC(=O)OC(OC(C)=O)C1CCCO1 (stereo not given) | 100%
29 | CCOc1ccc(/C=N/N=C(N)N)cc1OCC | 99.8%
30 | COc1ccc2c(NCCCCCCCCNc3c4ccccc4nc4cc(OC)ccc34)c3ccccc3nc2c1 | -100% (active)
31 | Nc1ncnc2[nH]ncc12 | 35.6%
32 | Cc1ccc(C(=O)c2ccccc2)c(C)c1 | 98.9%
33 | O=C(c1ccc(Cl)cc1)c1ccccc1Cl | 89%
34 | COc1cc2c(cc1O)CC[C@@H]1C2CC[C@@]2(C)C1CC[C@@H]2O (stereo not given in full) | -4.91% (active)
35 | CC(=O)OCC1=CC2OC(=O)C3=COC(OC4OC(CO)C(O)C(O)C4O)C1C32 (stereo not given) | 109%
36 | CC1(C)N=C(N)N=C(N)N1c1cccc(Br)c1 | 16.2%
37 | C/C(=C\c1ccc([N+](=O)[O-])cc1)C(=O)O | 100%
38 | Oc1ccccc1-c1nnco1 | 89.9%
39 | CO[C@H]1C[C@@H]2CC[C@@H](C)[C@@](O)(O2)C(=O)C(=O)N2CCCC[C@H]2C(=O)O[C@H]([C@H](C)C[C@@H]2CC[C@@H](O)[C@H](OC)C2)CC(=O)[C@H](C)C=C(C)[C@@H](O)[C@@H](OC)C(=O)[C@H](C)C[C@H](C)/C=C/C=C/C=C1C | 30.4%
40 | Cc1cccc(C(=O)N(C(C)C)C(C)C)c1 | 96.3%
41 | CC1(C)/C(=C\CO)C2CCC1C2 (stereo not given) | 109%
42 | CN(C)c1ccc(S(=O)(=O)O)cc1 | 91.2%
43 | O=[N+]([O-])c1ccc(/C=C/C=C/c2ccccc2)c(Cl)c1 | 99%
44 | N#CSc1cc(S(N)(=O)=O)ccc1N | 102%
45 | CCC1NC(=O)C(NC(=O)c2ncccc2O)C(C)OC(=O)C(c2ccccc2)NC(=O)C2CC(=O)CCN2C(=O)C(Cc2ccc(N(C)C)cc2)N(C)C(=O)C2CCCN2C1=O (stereo not given) (tested in a mixture with another compound) ({Picolinoyl(3-OH)}-T[Abu]P[ξNMePhe(4-NMe2)][ξPip(4-oxo)][Phg]; ester 1-C; configuration not given here) | 64.2%
